These results are taken from PubChem BioAssay (NCATS).

Each structure is given as a SMILES string. Records with an inconclusive call do not appear. Activity calls are given as the source filed them. Calls come from the whole dose curve; as a rule, active = well fitted cell-killing curve with a large enough effect; inconclusive = small, poorly fitted or top-dose-only effect; inactive = no such curve, though single readings can be large or run the other way. Numbered stars: 1 amine (or outer) side, 2 acyl side, 3 side chain; on linkers, the order of the positions; unused ones are H or OH. Bridge positions count the residues as written; N and C are the ends. Square brackets hold non-standard residues; d marks the D form. Peptide text beside a SMILES is read from it. I, II: the chains in the order shown. Actinocin(9to1) = Cc1c2oc3c(C)ccc(C(=O)[*:1])c3nc-2c(C(=O)[*:2])c(N)c1=O; NMeV = CN[C@H](C(=O)O)C(C)C; Sar = CNCC(=O)O
Potency is the fitted concentration of half-maximal effect.

This experiment is described as follows: qHTS of pediatric cancer cell lines to identify multiple opportunities for drug repurposing: Confirmatory screen for BT-37 cells (AID 1347117). Note: nearly all actives have a fitted effect of over 55% in size. As to conditions: BT-37 pediatric cancer cells, viability; series mostly up to 45.9 µM; activity change, negative = cytotoxic: at the top concentration. The source says:
Drug repurposing or repositioning has been offered as a strategy for drug development in oncology programs. This approach has special potential for childhood cancers and other rare or orphan diseases, where the expected return on new drug development has been a disincentive to pharmaceuticals.
In this project we exploit the poly-pharmacology of drugs to discover new indications via phenotypic screening of a panel of 19 well-characterized cell lines derived from solid tumors seen in children and adolescents. The goal is to identify approved drugs with previously unrecognized anticancer properties that has the potential to reveal new mechanisms and biological processes involved in carcinogenesis or drug resistance. We employed a titration-based paradigm (quantitative high-throughput screening or qHTS), where all compounds were tested at multiple concentrations for their effect on cell viability. Concentration-response curves (CRCs) were derived directly from the primary screen, and both potency and efficacy values were used to identify compounds with robust bioactivity profiles. We screened the NIH Chemical Genomics Center (NCGC) Pharmaceutical Collection (NPC) and Mechanism Interrogation Plate (MIPE) small molecule collections of approved and investigational compounds against these cell lines; and measured metabolically active cells after 48 hours of compound treatment as a proxy for cell viability.
Assay Submitter: Nathalia J. Martinez, National Center for Advancing Translational Sciences, National Institutes of Health, Rockville, MD, USA; email: natalia.martinez@nih.gov
[1] Shen, M et al. Quantitative high-throughput phenotypic screening of pediatric cancer cell lines identifies multiple opportunities for drug repurposing. Oncotarget 2017 Dec 19;9(4):4758-4772. PMID 29435139.
The cells were obtained from University of North Carolina (UNC), Pediatric Preclinical Testing Program (PPT), and Coriell Institute (CI).
qHTS cell viability assay:
Cells were assayed in growth media at a density of 500-1,000 cells/well. Five microliters of cells were dispensed into 1,536-well, white, solid-bottom, TC-treated plates (Greiner Bio One) using a multidrop dispenser and incubated at 37 degrees C, 5% CO2, under a humidified atmosphere for 5 hours. Twenty-three nanoliters of compounds and controls (neutral control DMSO or positive control bortezomib at final concentration of 2.3 µM) were subsequently transferred by Kalypsys pintool. For primary screens, the MIPE collection was tested at 11-point dilutions (final concentrations range from 0.78 nM to 46 µM) and the NPC collection at 8-point dilutions (final concentrations range from 0.59 nM to 46 µM). Compounds tested in follow-up screens were assayed at 11-point dilutions. Cells were incubated for 48 hours, followed by addition of 3 µL of CellTiter-Glo (Promega). After a 15 min incubation at room temperature, samples were analyzed for luminescence intensity using a ViewLux High-throughput CCD imager equipped with clear filters.
On to `Oc1ccc(O)cc1`, for which the “activity change, negative = cytotoxic” value was -25% (inactive).
Take `CC1(C)O[C@@H]2C[C@H]3[C@@H]4CCC5=CC(=O)CC[C@]5(C)[C@@]4(F)[C@@H](O)C[C@]3(C)[C@]2(C(=O)CCl)O1`: the “activity change, negative = cytotoxic” value was -1.02% (inactive).
Take `CN(C)C(=S)SC(=S)N(C)C`: the Potency was 3.69 µM (active).
On the same count and under the same terms, under `Cc1c2oc3c(C)ccc(C(=O)N[C@@H]4C(=O)N[C@H](C(C)C)C(=O)N5CCC[C@H]5C(=O)N(C)CC(=O)N(C)[C@@H](C(C)C)C(=O)O[C@@H]4C)c3nc-2c(C(=O)N[C@@H]2C(=O)N[C@H](C(C)C)C(=O)N3CCC[C@H]3C(=O)N(C)CC(=O)N(C)[C@@H](C(C)C)C(=O)O[C@@H]2C)c(N)c1=O` (I: T[dV]P[Sar][NMeV] / II: T[dV]P[Sar][NMeV]; ester I:1-I:C, II:1-II:C; linker I:N-II:N via Actinocin(9to1)) stands 0.0023 µM (active).
As to `NC(CO)(CO)CO`, the “activity change, negative = cytotoxic” value was 4.34% (inactive).
On the same count and under the same terms, the result for `NC(=O)CC[C@@H]1NC(=O)[C@H](Cc2ccccc2)NC(=O)[C@H](Cc2ccc(O)cc2)NC(=O)CCSSC[C@@H](C(=O)N2CCC[C@H]2C(=O)N[C@@H](CCCN=C(N)N)C(=O)NCC(N)=O)NC(=O)[C@H](CC(N)=O)NC1=O` reads -15.8% (inactive).
As to `C[n+]1c2cc(N)ccc2cc2ccc(N)cc21` (tested in a mixture with another compound), the Potency was 0.827 µM (active).
For the molecule `CC1(C)O[C@@H]2C[C@H]3[C@@H]4C[C@H](F)C5=CC(=O)CC[C@]5(C)[C@H]4[C@@H](O)C[C@]3(C)[C@]2(C(=O)CO)O1`, the “activity change, negative = cytotoxic” value was -8.21% (inactive).
Still for that read-out and setting: the result for `CCC(C(=O)OCCN(CC)CC)c1ccccc1` (centres undefined) reads -4.34% (inactive).
The same measure, in the same setting: the result for `C[C@@H]1C[C@H]2[C@@H]3CCC4=CC(=O)C=C[C@]4(C)[C@@]3(F)[C@@H](O)C[C@]2(C)[C@H]1C(=O)CO` reads -4.2% (inactive); that for `CCCC(=O)O[C@]1(C(=O)CO)CC[C@H]2[C@@H]3CCC4=CC(=O)CC[C@]4(C)[C@H]3[C@@H](O)C[C@@]21C`, 0.396% (inactive).
Consider `C=C1C[C@H]2[C@@H]3C=C(C)C4=CC(=O)CC[C@]4(C)[C@H]3CC[C@]2(C)[C@@]1(OC(C)=O)C(C)=O`, for which the “activity change, negative = cytotoxic” value was -7.22% (inactive).
In the case of `CCCCC(CC)CN=C(N)NC(N)=NCCCCCCN=C(N)NC(N)=NCC(CC)CCCC` (centres undefined), the Potency is 8.27 µM (active).
Regarding `C[C@H]1C[C@H]2[C@@H]3CCC4=CC(=O)C=C[C@]4(C)[C@@]3(Cl)[C@@H](O)C[C@]2(C)[C@@]1(O)C(=O)CO`, the “activity change, negative = cytotoxic” value was -4.46% (inactive).
`C[C@]12C=CC(=O)C=C1CC[C@@H]1[C@@H]2[C@@H](O)C[C@@]2(C)[C@H]1CC[C@]2(O)C(=O)CO`: the “activity change, negative = cytotoxic” value is -2.08% (inactive).
With `CC(=O)OCC(=O)[C@@]12N=C(C)O[C@@H]1C[C@H]1[C@@H]3CCC4=CC(=O)C=C[C@]4(C)[C@H]3[C@@H](O)C[C@@]12C`, the Potency was 0.657 µM (active).
The same measure, in the same setting: under `COc1cc(C=C2CCC/C(=C\c3ccc(O)c(OC)c3)C2=O)ccc1O` stands 5.85 µM (active); under `OC[C@H]1O[C@@H](n2cnc3c(=S)nc[nH]c32)[C@H](O)[C@@H]1O`, 2.93 µM (active).
For `CN(C)/N=N/c1nc[nH]c1C(N)=O`, the “activity change, negative = cytotoxic” value is -6.86% (inactive).
In the case of `CCCCCCC[N+](CC)(CC)CCCCc1ccc(Cl)cc1`, the Potency is 5.22 µM (active).
Still for that read-out and setting: under `COc1cccc2c1C(=O)c1c(O)c3c(c(O)c1C2=O)C[C@@](O)(C(=O)CO)C[C@@H]3O[C@H]1C[C@H](N)[C@H](O)[C@H](C)O1` stands 0.657 µM (active).
Regarding `C[C@]12CCC(=O)C=C1CC[C@H]1[C@@H]3CC[C@](O)(C(=O)CO)[C@@]3(C)C[C@H](O)[C@@]12F`, the “activity change, negative = cytotoxic” value is -27.7% (inactive).
In the case of `COCc1c(C(C)C)nc(C(C)C)c(/C=C/[C@@H](O)C[C@@H](O)CC(=O)O)c1-c1ccc(F)cc1`, the Potency is 1.65 µM (active).
Regarding `C[C@]12C=CC(=O)C=C1[C@@H](F)C[C@@H]1[C@@H]2[C@@H](O)C[C@@]2(C)[C@H]1CC[C@]2(O)C(=O)CO`, the “activity change, negative = cytotoxic” value was 6.89% (inactive).
